# According to the supplement of paper PMC8728848:
# The sample as a whole holds a higher share of the strongest signals than the screen did.
# Columns and labels:
# Assay in all cases: glycan array binding signal (z-score within array); higher = stronger binding
# Conditions in all cases: glycan notation: IUPAC condensed, linker removed; mutation: K348A
# [1] = target: Fuc(a1-2)Gal(b1-4)GlcNAc
# In short: (§1)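 Glycan array binding is given as a within-array Z-score, which can be read as non-binding when negative. The arrays, 3228 of them, came from the Consortium for Functional Glycomics database and were retained only where the protein sequence was available. Z-scores were averaged across arrays of the same protein sequence at different concentrations or buffers and across linkers.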
# [2] = target: Fuc(a1-2)Gal(b1-4)[Fuc(a1-3)]GlcNAc(b1-3)Gal(b1-4)[Fuc(a1-3)]GlcNAc(b1-3)Gal(b1-4)[Fuc(a1-3)]GlcNAc
# In short: as §1
# [3] = target: Fuc(a1-2)[Gal(a1-3)]Gal(b1-4)[Fuc(a1-3)]GlcNAc
# In short: as §1
# [4] = target: Fuc(a1-2)[GalNAc(a1-4)]Gal(b1-4)GlcNAc
# In short: as §1
# [5] = target: Fuc(a1-3)GlcNAc
# In short: as §1
# [6] = target: Fuc(a1-3)[Gal(b1-4)]GlcNAc(b1-2)Man(a1-3)[Fuc(a1-3)[Gal(b1-4)]GlcNAc(b1-2)Man(a1-6)]Man(b1-4)GlcNAc(b1-4)GlcNAc
# In short: as §1
# [7] = target: Fuc(a1-3)[Gal(b1-4)]GlcNAc(b1-4)Gal(b1-4)[Fuc(a1-3)]GlcNAc
# In short: as §1
# [8] = target: Fuc(a1-3)[Gal(b1-4)]GlcNAc6S
# In short: as §1
# [9] = target: Gal(b1-3)[Neu5Ac(b2-6)]GalNAc
# In short: as §1
# [10] = target: Gal(b1-4)GalNAc(a1-3)[Fuc(a1-2)]Gal(b1-4)GlcNAc
# In short: as §1
# [11] = target: Gal(b1-4)GlcNAc(b1-3)[Gal(b1-4)GlcNAc(b1-6)]Gal(b1-4)GlcNAc
# In short: as §1
# [12] = target: Gal(b1-4)GlcNAc(b1-6)GalNAc
# In short: as §1
# [13] = target: GalNAc(b1-4)GlcNAc
# In short: as §1
# [14] = target: Glc(a1-4)Glc
# In short: as §1
# [15] = target: Glc(b1-4)Glc
# In short: as §1
# [16] = target: GlcNAc(b1-3)[GlcNAc(b1-6)]Gal(b1-4)GlcNAc
# In short: as §1
# [17] = target: Man(a1-2)Man(a1-2)Man(a1-6)[Man(a1-3)]Man
# In short: as §1
# [18] = target: Man(a1-2)Man(a1-3)[Man(a1-2)Man(a1-6)]Man
# In short: as §1
# [19] = target: Man(a1-2)Man(a1-3)[Man(a1-2)Man(a1-6)]Man(a1-6)[Man(a1-2)Man(a1-2)Man(a1-3)]Man
# In short: as §1
# [20] = target: Man(a1-3)[Man(a1-6)]Man(a1-6)[Man(a1-2)Man(a1-3)]Man(b1-4)GlcNAc(b1-4)GlcNAc
# In short: as §1
# [21] = target: Man(a1-3)[Man(a1-6)]Man(a1-6)[Man(a1-3)]Man
# In short: as §1
# [22] = target: Neu5Ac(a2-3)Gal(b1-3)GalNAc(b1-4)[Neu5Ac(a2-3)]Gal(b1-4)Glc
# In short: as §1
# [23] = target: Neu5Ac(a2-3)Gal(b1-3)[Fuc(a1-4)]GlcNAc(b1-3)Gal(b1-4)[Fuc(a1-3)]GlcNAc
# In short: as §1
# [24] = target: Neu5Ac(a2-3)Gal(b1-4)[Fuc(a1-3)]GlcNAc(b1-3)Gal
# In short: as §1
# [25] = target: Neu5Ac(a2-3)Gal(b1-4)[Fuc(a1-3)]GlcNAc(b1-6)[Gal(b1-3)]GalNAc
# In short: as §1
# [26] = target: Neu5Ac(a2-6)Gal(b1-4)Glc
# In short: as §1
# [27] = target: Neu5Gc(a2-3)Gal(b1-3)[Fuc(a1-4)]GlcNAc
# In short: as §1
binder,measurement,setting,value
Surfactant Protein D (Human); Neck + Carbohydrate Recognition Domain (NCRD) (Homo sapiens) (protein) MLLFLLSALVLLTQPLGYLEAEMKTYSHRTMPSACTLVMCSSVESGLPGRDRDGREGPRGEKGDPGLPGAAGQAGMPGQAGPVGPKGDNGSVGEPGPKGDTGPSGPPGPPGVPGPAGREGALGKQGNIGPQGKPGPKGEAGPKGEVGAPGMQGSAGARGLAGPKGERGVPGERGVPGNTGAAGSAGAMGPQGSPGARGPPGLKGDKGIPGDKGAKGESGLPDVASLRQQVEALQGQVQHLQAAFSQYKKVELFPNGQSVGEKIFKTAQFVKPFTEAQLLCTQAGGQLASPRSAAENAALQQLVVAKNEAAFLSMTDSKTEGKFTYPTGESLVYSNWAPGEPNDDGGSEDCVEIFTNGKWNDRACGEARLVVCEF,glycan array binding signal (z-score),[1],-0.173
same,glycan array binding signal (z-score),[2],-0.151
same,glycan array binding signal (z-score),[3],-0.148
same,glycan array binding signal (z-score),[4],-0.151
same,glycan array binding signal (z-score),[5],-0.116
same,glycan array binding signal (z-score),[6],-0.176
same,glycan array binding signal (z-score),[7],-0.134
same,glycan array binding signal (z-score),[8],-0.17
same,glycan array binding signal (z-score),[9],-0.09
same,glycan array binding signal (z-score),[10],-0.175
same,glycan array binding signal (z-score),[11],-0.175
same,glycan array binding signal (z-score),[12],-0.173
same,glycan array binding signal (z-score),[13],-0.165
same,glycan array binding signal (z-score),[14],-0.171
same,glycan array binding signal (z-score),[15],-0.16
same,glycan array binding signal (z-score),[16],-0.177
same,glycan array binding signal (z-score),[17],8.57
same,glycan array binding signal (z-score),[18],7.38
same,glycan array binding signal (z-score),[19],8.69
same,glycan array binding signal (z-score),[20],6.04
same,glycan array binding signal (z-score),[21],6.52
same,glycan array binding signal (z-score),[22],-0.156
same,glycan array binding signal (z-score),[23],0.451
same,glycan array binding signal (z-score),[24],-0.173
same,glycan array binding signal (z-score),[25],-0.015
same,glycan array binding signal (z-score),[26],-0.17
same,glycan array binding signal (z-score),[27],-0.149
